Reference: PubChem BioAssay (NCI)
About 83,000 compounds went through this panel and 20% of them were active in at least one assay; those are over-represented in the sample as a whole.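 Percent growth is the endpoint: 0 to 100 indicates growth inhibition (40 means 60% inhibition), 0 means no net growth, and negative values indicate cell death.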 Values without a mark were called inactive. Active and inactive are the calls of the source. Rule for the calls: active = growth percent below 10; inactive = the rest.

Tests used:
Experiment in all cases: NCI-60 one-dose screen, 48 h (100 = growth as untreated, 0 = no growth, -100 = all killed)
Conditions in all cases: 10 µM unless noted
[1] = tested on: SK-MEL-2 melanoma
[2] = tested on: EKVX NSCLC
[3] = tested on: SN12C renal
[4] = tested on: UO-31 renal
[5] = tested on: TK-10 renal
[6] = tested on: ACHN renal
[7] = tested on: CAKI-1 renal
[8] = tested on: A498 renal
[9] = tested on: CCRF-CEM leukemia
[10] = tested on: MOLT-4 leukemia
[11] = tested on: RPMI-8226 leukemia
[12] = tested on: OVCAR-8 ovarian
[13] = tested on: OVCAR-5 ovarian
[14] = tested on: OVCAR-4 ovarian
[15] = tested on: SK-OV-3 ovarian
[16] = tested on: IGROV1 ovarian
[17] = tested on: OVCAR-3 ovarian
[18] = tested on: HS 578T breast
[19] = tested on: SR leukemia
[20] = tested on: NCI/ADR-RES ovarian

Row | Compound | growth [1] | growth [2] | growth [3] | growth [4] | growth [5] | growth [6] | growth [7] | growth [8] | growth [9] | growth [10] | growth [11] | growth [12] | growth [13] | growth [14] | growth [15] | growth [16] | growth [17] | growth [18] | growth [19] | growth [20]
1 | S=c1nc(-c2ccccc2)oc(=NC2CCCCC2)n1C1CCCCC1 | 37.9% | 24.4% | 67.9% | 46.5% | 32.8% | 15.4% | 75.4% | 86.8% | -6.7% (active) | 0.447% (active) | -8.22% (active) | 32.2% | 86.2% | 33.9% | 87.7% | -25.9% (active) | 11.8% | 43.1% |  | 
2 | CCc1ccc2nc(NC(=O)Cc3csc(NC(=O)c4ccco4)n3)sc2c1 | 67.9% | 81.7% | 79.4% | 60.5% | 82% | 57.2% | 60.1% | 83.9% | 87.2% | 39.9% | 55.8% | 43.3% | 83.1% | 43.1% | 65.1% | -9.65% (active) | 64.1% | 31.4% |  | 
3 | Cc1nc2ccccc2n1-c1ncnc2c1CC(C)c1ccccc1N2C (centres undefined) | 78.3% | 92.7% | 87.8% | 71.3% | 97.4% | 93.2% | 79.9% | 70.4% | 76.3% | 60.3% |  | 85% | 101% | 92.4% | 85.9% |  | 94.6% | 82.5% | 19.7% | 67.8%
4 | O=c1ccc(N=Nc2ccccc2)ccc1Cl | 77.6% | 65.9% | 60% | 77% | 111% | 75.9% | 76.1% | 191% | 31.3% | -1.36% (active) | 25.1% | 38.9% | 120% | 84.6% | 93.8% | 80.7% | 23.7% | 92.4% |  | 
5 | Oc1ccc(CCl)c2cccnc12 | 81.2% | 51.6% | 77% | 45.3% | 104% | 64.1% | 88.8% | 101% | 31.8% | 82.6% | 57.4% | 73.8% | 88.4% | 24.6% | 87.9% | 78.8% | 10.8% | 79.7% |  | 28.8%
6 | O=[N+]([O-])c1ccc(Cl)c(-c2cc(CCCCO)on2)c1 | 118% | 103% | 94.5% | 86% | 119% | 101% | 87.2% | 87.1% | 108% | 109% | 105% | 105% | 101% | 97.4% | 113% | 105% | 111% | 99.7% |  | 
7 | Nc1cc2c(cc1Br)-c1cc(Cl)ccc1C2=O | 100% | 86.5% | 102% | 67.1% | 115% | 100% | 78.5% | 102% | 98.2% | 88.2% | 88.7% | 99.3% | 91.8% | 99.9% | 98.7% | 74.2% | 96.5% | 98.6% |  | 
8 | Cc1nc2ccccc2n1CC1C(=O)NC(=O)NC1=O | 120% | 106% | 104% | 91.3% | 107% | 109% | 104% | -34.3% (active) | 103% | 98.1% | 115% | 105% | 103% | 107% | 107% | 106% | 119% | 110% |  | 
9 | COc1cc(CCC[P+](c2ccccc2)(c2ccccc2)c2ccccc2)c(OC)c2c1OCO2 | -13.1% (active) | 25.4% | 29.6% | 93.9% | 12.1% | 94.1% | 75.8% | 41.5% | 37.8% | 44.4% | 10.4% | 9.83% (active) | 64.6% | 11.1% | 27.2% | 32.5% | 5% (active) | 38.4% |  | 98.5%
10 | COc1cc(/C=N/NC(=O)c2ccc(C)nc2)cc(OC)c1OC | 79.3% | 90.4% | 102% | 65.6% | 81.3% | 91.2% | 79.8% | 93.2% | 87% | 57.8% |  |  | 103% | 96.4% | 112% | 107% | 119% | 88.6% | 103% | 102%
11 | CN(C(=O)NCc1cccc(F)c1Cl)[C@H](COC(=O)Nc1cc2ccccc2cn1)CC(O)CO (some centres undefined) | 113% | 77.4% | 86.1% | 51.8% | 101% | 107% | 25.8% | 54.7% | 64.9% | 94.9% | 119% | 88.1% | 95.8% | 94.6% | 78.5% | 71.9% | 103% | -0.749% (active) |  | 
12 | Cc1nc(NC(=O)COc2ccc(/C=C3\Cc4ccc(Cl)cc4C3=O)cc2)sc1C | 97.4% | 103% | 103% | -88.5% (active) | 310% | 93.7% | 86.1% | 139% | 100% | 83.1% |  |  | 105% | 113% | 114% |  | 105% | 139% | 93.2% | 96.3%
13 | C=CCc1cc(C)ccc1NC(C(=O)NCC(=O)OC)c1ccccc1 (centres undefined) | 96.4% | 93.9% | 91.4% | 80.6% | 106% | 98.5% | 88.1% | 94.6% | 105% | 97.1% |  | 100% | 86.7% | 105% | 91.2% |  | 105% | 106% | 95% | 92.7%
14 | Cc1cc(N2CCCC2)nc(N(CCCNc2ccnc3cc(Cl)ccc23)Cc2ccccn2)n1 | 71.7% | 66.2% | 52% | 5.6% (active) | 80.3% | 80.8% | 84.4% | 42% | 55% | 46.7% | 28% | 49.2% | 59.6% | 81% | 76.5% | 50.7% | 59.5% | 72.6% |  | 
15 | Cc1ccc(C(C)C)cc1C(=O)C[n+]1ccccc1 | 107% | 99.7% | 102% | 87.5% | 103% | 95.6% | 99.6% | 81.5% | 113% | 88.4% |  |  | 91.1% | 101% | 97.7% | 98.6% | 101% | 100% | 86.1% | 107%
16 | CNc1nc2c(s1)C(c1cccc(F)c1)CC(=O)N2 (centres undefined) | 100% | 103% | 95.2% | 84.6% | 105% | 88.4% | 87.6% | 69% | 104% | 103% | 106% | 102% | 97.1% | 107% | 100% | 107% | 99.1% | 94.3% |  | 103%
17 | Cc1ccc(-c2nc3c(c(-c4ccccc4)nn3-c3ccccc3)c(-c3ccc(O)cc3)c2C#N)cc1 | 78.7% | 74.5% | 53.7% | 39.4% | 38.3% | 67.6% | 50.4% | 44.2% | 39.1% | 40.5% | 21.4% | 69% | 104% | 82.2% | 92.6% | 82.6% | 64.5% | 24% |  | 81.4%
